{"source": "ChEMBL document CHEMBL4513216", "about": "“Probing the Open Global Health Chemical Diversity Library for Multistage-Active Starting Points for Next-Generation Antimalarials” (ACS Infect Dis, 2020)", "note": "In all, about 65,000 compounds went through this assay and about 2,100 (3.2%) showed an effect of 50% or more. The median lay at about -52%. The entries come from a sample that favours strong results as a whole.", "data": [{"tested_on": "Plasmodium falciparum", "experiment": "Screen against P. falciparum Asexual Blood Stage (ABS), at 5uM", "assay_type": "functional, Dd2", "details": "tested at 5 uM", "units": {"INHIBITION": "%"}, "values": [{"compound": "CN(C)Cc1csc(-c2nccn2Cc2ccsc2)c1", "INHIBITION": 17.1}, {"compound": "CC(C)[C@@H]1CN(CCCOc2ccc(F)cc2)C[C@H]1NS(C)(=O)=O", "INHIBITION": 53.7}, {"compound": "CN(C)c1ncccc1CNS(=O)(=O)c1ccc(C(N)=O)cc1", "INHIBITION": -34.2}, {"compound": "Cc1ccsc1CN(CCN(C)C)C(=O)c1ccccc1C#N", "INHIBITION": 60.9}, {"compound": "COc1ccnc(N(C)Cc2csc(C)n2)n1", "INHIBITION": -49.6}, {"compound": "O=C(c1ccc(=O)[nH]n1)N1CCCC1C1CCCC1", "note": "(centres undefined)", "INHIBITION": -148}, {"compound": "Cc1ccc(N2C[C@H]3CCC[C@@H](CN(C)C)[C@H]3C2)nn1", "INHIBITION": -54.9}, {"compound": "COc1ccc(CN2C[C@H]3CC[C@@H](C2)N(Cc2snnc2C)C3)cc1", "INHIBITION": -6.34}, {"compound": "CCc1nc2c(s1)C(N(C)C(=O)c1csnn1)CCC2", "note": "(centres undefined)", "INHIBITION": -32.3}, {"compound": "CN(Cc1cccnc1)C1COC2(CCN(Cc3nccs3)CC2)C1", "note": "(centres undefined)", "INHIBITION": -52.5}, {"compound": "COCC1CN(S(=O)(=O)Cc2ccccc2)Cc2c1cnn2C", "note": "(centres undefined)", "INHIBITION": -54.3}, {"compound": "COc1ccccc1CCNC(=O)CN1CCCC1c1noc(C)n1", "note": "(centres undefined)", "INHIBITION": -3.9}, {"compound": "Cc1cccnc1CNC[C@H]1Cn2cc(-c3ccccc3)nc2CO1", "INHIBITION": 30.8}, {"compound": "Cc1cccc(Nc2cc(C)nc(C3CCN(C(C)C)C3)n2)n1", "note": "(centres undefined)", "INHIBITION": -36.6}, {"compound": "Cc1nccn1CCCn1cncc1-c1ccc2c(c1)CC(C)N2C", "note": "(centres undefined)", "INHIBITION": 49.8}, {"compound": "CCc1cnc(C)nc1NCCN1CCOCC1", "INHIBITION": -11.8}, {"compound": "Cc1n[nH]cc1CNC1CCN(c2ccc(F)cc2)CC1", "INHIBITION": -38.1}, {"compound": "c1ccc(OCc2ccncc2)c(CNC2CCc3ncnn3C2)c1", "note": "(centres undefined)", "INHIBITION": -32.4}, {"compound": "c1ccc(CC2(CNCc3ncc[nH]3)CCC2)cc1", "INHIBITION": 45.2}, {"compound": "Cc1cnn(CCNCc2csc(-c3ccccc3)n2)c1", "INHIBITION": 66.6}, {"compound": "N#Cc1c(Cl)nsc1NCCCN1C(=O)COc2ccccc21", "INHIBITION": 58.1}, {"compound": "Cc1cc(Nc2ccc(F)cn2)cc(C2CCN(Cc3ncc[nH]3)C2)n1", "note": "(centres undefined)", "INHIBITION": -49.2}, {"compound": "CCCC(NC(=O)c1ccc(OC)cc1C)c1nnn[nH]1", "note": "(centres undefined)", "INHIBITION": -54.4}, {"compound": "COc1ccc(Cn2c(C3CCNCC3)cc3cccnc32)cc1", "INHIBITION": 66.9}, {"compound": "OC1(CNCc2cnc(N3CCOCC3)nc2)CCCCC1", "INHIBITION": -74.5}, {"compound": "CC1CCN(C(=O)C(C)N2CCN(c3nccs3)CC2)CC1", "note": "(centres undefined)", "INHIBITION": -55.4}, {"compound": "CCc1c(C)sc2ncnc(N3CC[C@@H](N4CCOCC4)[C@H](O)C3)c12", "INHIBITION": -2.01}, {"compound": "O=C(Nc1cccnc1)NC1CCN(c2ccccc2OC(F)F)C1", "note": "(centres undefined)", "INHIBITION": 16}, {"compound": "Cc1cc(NCc2ccc(C#N)cc2)n2nc(C)cc2n1", "INHIBITION": -88.7}, {"compound": "O=C(c1ccc2[nH]ccc2c1)N1CCn2cc(CN3CCCC3)nc2C1", "INHIBITION": -38.2}, {"compound": "COCCNC(=O)Nc1cccc2c1CCN(S(C)(=O)=O)C2", "INHIBITION": -3.2}, {"compound": "Nc1cc(-c2c[nH]nc2C2CCCCN2C(=O)C2CCCC2)ccn1", "note": "(centres undefined)", "INHIBITION": -12.7}, {"compound": "CN(Cc1nnc(C2CC2)n1C)S(=O)(=O)c1ccccc1C#N", "INHIBITION": -108}, {"compound": "CN1CCCN(c2ccc(F)cc2CNC(=O)c2cccnc2)CC1", "INHIBITION": -51.5}, {"compound": "O=C(NC1CCC1)[C@H]1CCS(=O)(=O)[C@@H]2CN(CCc3ccccc3)C[C@H]12", "INHIBITION": -96.2}, {"compound": "COCCN1C[C@@H]2CN(c3cc(OC)ncn3)CCC[C@]2(C(=O)O)C1", "INHIBITION": -84}, {"compound": "CNS(=O)(=O)c1cccc(C(C)NCc2ccsc2)c1", "note": "(centres undefined)", "INHIBITION": 67.2}, {"compound": "CCCc1noc(CN2CCN(CCO)CC2)n1", "INHIBITION": 50.5}, {"compound": "NC(=O)CCC1CCCN(Cc2cnc(N3CCCCC3)nc2)C1", "note": "(centres undefined)", "INHIBITION": -84.4}, {"compound": "CC(C)CC(C)NCc1cccnc1N1CCOCC1", "note": "(centres undefined)", "INHIBITION": 60.8}, {"compound": "CCc1nc2c(c(C)c(C)n2Cc2cccnc2)c(N)c1C", "INHIBITION": 20.4}, {"compound": "c1ncn(Cc2nnc(C3CCN(CC4CC4)CC3)n2C2CC2)n1", "INHIBITION": -88.1}, {"compound": "CCOc1ccc(C2CCCN2C(=O)NCCn2ccnc2)cc1", "note": "(centres undefined)", "INHIBITION": 36.1}, {"compound": "Cn1cc(CN2CCC3(CC2)CCN(Cc2ccccn2)CC3)cn1", "INHIBITION": -19.8}, {"compound": "COCc1cc(O)nc(C2CCCN(Cc3ccc(OC)cc3)C2)n1", "note": "(centres undefined)", "INHIBITION": -29.3}, {"compound": "Cc1ccc(C2(O)CCN(C(=O)CCn3ccc(=O)[nH]c3=O)CC2)nc1", "INHIBITION": -56.8}, {"compound": "N#Cc1ccc(N2CCCC3(CCC(=O)N3CC3CC3)CC2)nc1", "note": "(centres undefined)", "INHIBITION": -26.4}, {"compound": "COc1ncccc1CN1C[C@@H]2COC[C@]2(COc2cccnc2)C1", "INHIBITION": -33.8}, {"compound": "c1ncn(CC2CCCCN2Cc2cn3ccsc3n2)n1", "note": "(centres undefined)", "INHIBITION": 61.4}, {"compound": "COCCN(C)C(=O)Nc1ccc2c(ccn2CCOC)c1", "INHIBITION": -178}, {"compound": "O=S(=O)(NCC1(O)CCOc2ccccc21)c1ccc(Cl)s1", "note": "(centres undefined)", "INHIBITION": -88.4}, {"compound": "Cc1nn(C)c2nc(N(CCN(C)C)C3CCCC3)sc12", "INHIBITION": -9.31}, {"compound": "Cc1ccc(CN2CCc3nnc(COCCN(C)C)n3CC2)o1", "INHIBITION": -116}, {"compound": "NCCc1nc(N(Cc2nccs2)C2CC2)c2ccccc2n1", "INHIBITION": -53.9}, {"compound": "CC(NC(=O)NCCCc1n[nH]c(N)c1C#N)c1cccc(Cl)c1", "note": "(centres undefined)", "INHIBITION": 0.414}, {"compound": "Clc1cccc(N2CCC(NCc3cc[nH]n3)C2)c1", "note": "(centres undefined)", "INHIBITION": -39.8}, {"compound": "c1ccc(OC2CCCC2)c(CNC2CCc3ncnn3C2)c1", "note": "(centres undefined)", "INHIBITION": 20.5}, {"compound": "Cc1nc(CN(C)c2nccc(N(C)C)n2)cs1", "INHIBITION": 27.2}, {"compound": "CCc1c(C)nc2cc(C3CCN(Cc4cccc(F)c4)C3)nn2c1O", "note": "(centres undefined)", "INHIBITION": 5.05}, {"compound": "COc1ccc2ccccc2c1CNCC1CCS(=O)(=O)C1", "note": "(centres undefined)", "INHIBITION": 67.4}, {"compound": "O=C(NC1CCC1)C1=NOC2(CCN(Cc3ccc(F)cc3)C2)C1", "note": "(centres undefined)", "INHIBITION": -11.6}, {"compound": "Cc1cnn(CC(C)NCc2c(C)nn(Cc3ccccc3)c2C)c1", "note": "(centres undefined)", "INHIBITION": 50.7}, {"compound": "Cc1noc(C)c1CN1CC[C@H](OCC2CC2)[C@@H](Cc2ccccc2)C1", "INHIBITION": 62.1}, {"compound": "Cc1cc2[nH]c(CN3CCCCC3c3cccc(F)c3)cc(=O)n2n1", "note": "(centres undefined)", "INHIBITION": -64.9}]}]}
